Values joined by “and” are separate entries in the source; they are usually repeats but may differ in a detail not shown here. Equal values may be shown once. Records with an inconclusive call do not appear. Values without a mark were called inactive. Calls come from the whole dose curve; as a rule, active = well fitted activation curve with a large enough effect in the signal ratio; inconclusive = small, poorly fitted or top-dose-only effect, or a change in a side signal; inactive = flat fitted curve, though single readings scatter; the % refers to the signal ratio.
Assay: qHTS assay for small molecule activators of the nuclear factor-kappa B (NF-kB) signaling pathway (AID 651749); note: series mostly up to about 77 µM; % of control where 0% means no effect
Conditions: NF-kB-bla ME-180 cells, beta-lactamase FRET ratio, 16 h; active compounds read high
Procedure, shortened: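 In this qHTS format, compounds acting as activators increase NF-kB-driven beta-lactamase in ME-180 cells, measured as disrupted FRET after 16 hr exposure at 37C and 5% CO2.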

| Compound | activation |
| --- | --- |
| COc1ccc(C(c2ccc(OC)cc2)C(Cl)(Cl)Cl)cc1 | 1.06% and 0.442% and 3.56% |
| O=C(O)COc1nc(Cl)c(Cl)cc1Cl | 0.434% |
| O=C(O)COc1ccccc1 | -0.0582% |
| O=[N+]([O-])c1c(Cl)c(Cl)cc(Cl)c1Cl | -0.885% |
| COc1nn(CSP(=S)(OC)OC)c(=O)s1 | -0.901% |
| ClC1=C(Cl)[C@]2(Cl)[C@@H]3[C@@H]4C[C@@H]([C@H]5O[C@@H]45)[C@@H]3[C@@]1(Cl)C2(Cl)Cl | 5.88% |
| c1cc2ccc3cccc4ccc(c1)c2c34 | -0.548% and 0.897% |
| OCCCBr | -0.539% |
| O=S(=O)(O)C(F)(F)C(F)(F)C(F)(F)C(F)(F)F | -0.249% and 0.21% |
| CN(C)NC(=O)CCC(=O)O | 0.502% and -0.298% |
| Nc1ccc([N+](=O)[O-])cc1 | -0.186% |
| CCOP(=O)(NC(C)C)Oc1ccc(SC)c(C)c1 (configuration not stated) | -0.0757% and -0.702% |
| Nc1ccc(Cl)cc1N | 0.983% and -0.776% |
| O=C(Nc1ccccc1-c1ccc(Cl)cc1)c1cccnc1Cl | 0.368% |
| Cc1cc(O)ccc1Cl | -0.28% |
| CCO/N=C(\CC)C1=C(O)CC(c2c(C)cc(C)cc2C)CC1=O (configuration not stated) | 0.436% |
| C=CC(=O)NCNC(=O)C=C | -0.065% and -1.61% |
| CC(C)Oc1cccc(NC(=O)c2ccccc2C(F)(F)F)c1 | 1.81% |
| Clc1cnc(Oc2ccc(Oc3ncc(Cl)cc3Cl)cc2)c(Cl)c1 | 0.531% |
| CCCCCC[C@H]1C(=O)O[C@H](C)[C@H](NC(=O)c2cccc(NC=O)c2O)C(=O)O[C@@H](C)[C@@H]1OC(=O)CC(C)C | 2.55% |
| CC(C)(C)C(O)C(Oc1ccc(Cl)cc1)n1cncn1 (configuration not stated) | -0.211% |
| COC(C)(C)CCCC(C)C/C=C/C(C)=C/C(=O)OC(C)C (configuration not stated) | -3.22% and 0.402% |
| C=CCC1=C(C)C(OC(=O)C2C(C=C(C)C)C2(C)C)CC1=O (configuration not stated) | 0.983% and 2.07% |
| O=[N+]([O-])c1cc([N+](=O)[O-])c2ccccc2c1 | -0.323% |
| CS(=O)(=O)c1ccc(C(=O)C2C(=O)CCCC2=O)c([N+](=O)[O-])c1 | -0.467% |
| CCCCC(CC)COC(=O)c1ccccc1C(=O)OCC(CC)CCCC (configuration not stated) | 0.371% and -1.46% |
| CCCCOC(=O)c1ccccc1C(=O)OCc1ccccc1 | -1.25% and 0.0084% |

Reference: PubChem BioAssay (NCATS)
